Test results published in PubChem BioAssay (NCATS).
Records with an inconclusive call do not appear. Active and inactive are the calls of the source. Unless noted, calls come from the whole dose curve; as a rule, active = well fitted curve in the direction sought with a large enough effect; inconclusive = small, poorly fitted or top-dose-only effect, or another doubt; inactive = no such curve, though single readings can be large; an effect the other way counts as inactive or inconclusive.

Columns and labels:
[1] = Cell Viability - Mesenchymal (AID 546);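 note: cells exposed to compound for 40 hours before reading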
In short: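 CellTiter-Glo luminescence (intracellular ATP, 20 min room temperature) after 40 hr compound exposure at 37 °C of 1000 glomerulus-derived human kidney mesenchymal cells/well; AC50 values obtained by fitting qHTS concentration-response data to the Hill equation.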

[2] = Cellular Toxicity (caspase-3) HepG2 (AID 654);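 note: cells exposed to compound for 16 hours before reading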
In short: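 Caspase 3/7 activation is measured as a luminescence increase (aminoluciferin substrate) after 16 h compound exposure of human hepatocarcinoma HepG2 cells. AC50 values are Hill fits, scaled between DMSO baseline and 100 uM tamoxifen stimulation.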

[3] = Cellular Toxicity (caspase-3) Jurkat (AID 655);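 note: cells exposed to compound for 16 h at 37 °C before reading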
In short: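 Luminescent caspase-3/7 readout (aminoluciferin substrate cleavage) in human T-cell leukemia Jurkat cells after 16 hr compound exposure. Concentration-response normalized to DMSO and 100 uM tamoxifen; AC50 by standard Hill equation.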

[4] = Cellular Toxicity (caspase-3) HUV-EC-C (AID 656)
In short: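 Luminescent caspase-3/7 activation (aminoluciferin substrate cleavage) in HUV-EC-C cells after 16 hr compound exposure, 37°C. Signal normalized to DMSO basal and 100 uM tamoxifen as 100%; AC50 from concentration-response fitted with the Hill equation.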

[5] = Cellular Toxicity (caspase-3) SHSY5Y (AID 657);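 note: cells exposed to compound for 16 hours at 37 °C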
In short: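 Luminescent caspase-3/7 readout (aminoluciferin release) in SH-SY5Y cells after 16 h compound exposure in complete medium. Activity scaled between DMSO basal and 10 uM staurosporine as 100%; concentration-response fitted to Hill equation for AC50.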

[6] = Cellular Toxicity (caspase-3) BJ (AID 658);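 note: cells exposed to compound for 16 hours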
In short: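 Caspase-Glo 3/7 luminescence, read 1 hr after reagent at room temperature, in normal BJ fibroblasts exposed 16 hours at 37 °C. AC50 values from Hill-equation concentration-response, scaled between DMSO basal and 10 uM staurosporine as 100%.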

[7] = Cellular Toxicity (caspase-3) MRC-5 (AID 659)
In short: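 Luminescent Caspase-Glo 3/7 read-out (1 h, room temperature) after a 16 h, 37 °C compound exposure of MRC-5 lung fibroblasts at 1500 cells/well. Concentration-response AC50 from Hill equation; 0% DMSO, 100% 10 uM staurosporine.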

[8] = Cellular Toxicity (caspase-3) Mesangial (AID 660);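 note: combined caspase 3 and 7 activity read by Caspase-Glo luminescence; cells exposed to compound for 16 h before the caspase read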
In short: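 Caspase 3/7 activation measured by Caspase-Glo 3/7 luminescence (20 min, room temperature) following 16 h exposure of mesangial cells (1000/well); AC50 from Hill-equation fit, normalized to DMSO and 100 uM tamoxifen.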

[9] = Cellular Toxicity (caspase-3) SK-N-SH (AID 661);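 note: cells exposed to compound for 16 hours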
In short: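 Caspase 3/7 activation was read by luminogenic substrate cleavage after 16 hour treatment of SK-N-SH cells. Signal was scaled between DMSO and 10 uM staurosporine, and concentration-response data were fitted with the Hill equation for AC50.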

[10] = target: 3',5'-cyclic-AMP phosphodiesterase 4B (Homo sapiens) (UniProt Q07343); test: qHTS Assay for Inhibitors of PDE-IV (AID 607; active = well fitted activation curve with a large enough effect in the main read-out, with a control signal flat, not every such curve was filed as active)
Sequence of 3',5'-cyclic-AMP phosphodiesterase 4B (Homo sapiens) (Q07343 whole entry, looked up): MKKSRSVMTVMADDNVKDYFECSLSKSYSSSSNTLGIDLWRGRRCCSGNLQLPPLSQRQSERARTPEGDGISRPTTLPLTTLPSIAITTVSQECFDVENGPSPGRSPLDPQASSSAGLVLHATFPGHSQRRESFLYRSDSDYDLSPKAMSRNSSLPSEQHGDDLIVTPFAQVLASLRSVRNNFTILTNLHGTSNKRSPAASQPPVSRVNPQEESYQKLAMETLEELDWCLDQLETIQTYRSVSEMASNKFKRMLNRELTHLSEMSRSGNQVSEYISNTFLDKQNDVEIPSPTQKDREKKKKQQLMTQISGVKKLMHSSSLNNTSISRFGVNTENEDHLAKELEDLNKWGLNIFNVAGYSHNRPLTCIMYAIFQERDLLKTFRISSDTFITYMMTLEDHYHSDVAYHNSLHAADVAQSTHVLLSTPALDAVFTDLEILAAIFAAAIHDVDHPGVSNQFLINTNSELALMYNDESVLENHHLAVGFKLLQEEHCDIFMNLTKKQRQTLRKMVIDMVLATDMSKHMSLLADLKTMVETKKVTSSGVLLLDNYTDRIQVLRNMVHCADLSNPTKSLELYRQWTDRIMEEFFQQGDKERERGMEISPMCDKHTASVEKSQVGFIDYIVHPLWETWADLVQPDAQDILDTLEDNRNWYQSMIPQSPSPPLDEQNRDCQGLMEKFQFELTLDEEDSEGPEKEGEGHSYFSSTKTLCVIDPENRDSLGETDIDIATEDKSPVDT
In short: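 ACTOne HEK293 cells carry a modified cAMP-gated CNG channel and express endogenous PDE4; plated 1000 cells/well, compounds up to 22.9 uM final. Membrane-potential dye fluorescence (ex 535/em 590) was read; parental cells received 10 uM forskolin + 100 uM RO 20-1724.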

Measured: outcome

Cc1ccc(N)cc1O
not listed: [10]
inactive: all other assays above

COc1ccc(C[C@H](N)C(=O)N[C@@H]2[C@H](O)[C@H](n3cnc4c(N(C)C)ncnc43)O[C@@H]2CO)cc1
inactive: [10]

COc1ccc2c(OC)c3ccoc3nc2c1OC
inactive: [10]

CC(=O)O[C@@H]1CC(C)=C2[C@H]1[C@H](C)CC[C@H]2/C=C(\C)C(=O)O
not listed: [10]
inactive: all other assays above

Cc1ccccc1CN1C2=NCCN2C(=O)C2=C1CCN(Cc1ccccc1)C2
inactive: [10]

CC(=O)O[C@H]1C(=O)[C@@]2(C)[C@H]([C@H](OC(=O)c3ccccc3)[C@]3(O)C[C@H](OC(=O)[C@H](O)[C@@H](NC(=O)c4ccccc4)c4ccccc4)C(C)=C1C3(C)C)[C@]1(OC(C)=O)CO[C@@H]1C[C@@H]2O
inactive: [10]

Nc1ccccc1N
not listed: [3] | [8] | [10]
inactive: all other assays above
